Laboratory results: PubChem BioAssay AID1159580 (chemical genetic matrix, 2015)
Out of some 5,500 compounds screened, about 2,000 (36%) were called active. Inconclusive results (about 18%) are left out. Rule as the data show it: active = normalized growth mostly below about 0.91 (no sharp cut-off); inconclusive = no clear call, values can overlap the other calls; inactive = mostly above about 0.92. Some of the results follow.

Experiment: chemical genetic growth profiling, strain panel (AID 1159580);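 also: tested at 20 µM; growth read once vehicle control cultures reached saturation at 30 °C; 1 = growth at the plate median or of vehicle wells; lower values mean less growth of the strain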
Conditions: S. cerevisiae deletion strains, growth OD

Measured: normalized growth

COc1ccc2c(c1)c(CC(=O)O)c(C)n2C(=O)c1ccccc1
inactive: locus YAL040C, strain CLN3, hits give low values 1.03 | locus YDR150W, strain NUM1, hits give low values 0.99 | locus YDR363W, strain ESC2, hits give low values 1.04 | locus YER002W, strain NOP16, hits give low values 1 | locus YGR078C, strain PAC10, hits give low values 1.03 | locus YGR229C, strain SMI1, hits give low values 1.02 | locus YNL153C, strain GIM3, hits give low values 0.986 | locus YNL175C, strain NOP13, hits give low values 1.02 | locus YNL197C, strain WHI3, hits give low values 1.01 | locus YNL224C, strain SQS1, hits give low values 1.02 | locus YOR083W, strain WHI5 (second series), hits give low values 1.03 | locus YPL055C, strain LGE1, hits give low values 1 | locus YPL241C, strain CIN2, hits give low values 0.998
